Source: PubChem BioAssay (National Center for Advancing Translational Sciences (NCATS))
Shown are actives, neighbours in structure and some others; about 8.7% of the full set was active somewhere.
VACV Venus inh = vaccinia inhibition (Venus reporter); Potency, µM (titrated, usually from 36.5 µM), inactives show top-dose activity change, negative = inhibition, usual class: inhibitors; AID 720580; hit rate 0.46% among 330,000; Vaccinia virus Venus reporter expression, fluorescence; calls by dose curve; tested in A549 cells; also: nearly all actives have a fitted effect of over 30% in size
VACV mCherry inh = inhibitors of vaccinia virus infection (mCherry reporter signal) | Vaccinia virus mCherry reporter infection, fluorescence | Potency, µM (series often up to 36.5 µM), inactives show at the highest dose activity change, negative = inhibition, hits mostly inhibitors | hit rate 0.63% among 310,000 | AID 720579; calls by dose curve; tested in A549 cells; also: nearly all actives have a fitted effect of over 35% in size
Pf growth 48h = P. falciparum growth inhibition at 48 hours (one generation); P. falciparum luciferase growth in erythrocytes, 48 h; Potency, µM (top dose mostly 28.7 µM), for inactives: top-dose activity change, negative = inhibition, usual class: inhibitors; hit rate 5.9% among 310,000; AID 504832
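Erythrocytes infected with P. falciparum carrying an integrated firefly luciferase reporter (2% hematocrit, 0.1% parasitemia final) were exposed to compounds in RPMI 1640 with 0.5% Albumax at 37 C, 5% CO2. Growth inhibition was scored as reduced luminescence.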
Pf growth 96h = P. falciparum growth inhibition at 96 hours; P. falciparum luciferase reporter growth, 96 h; Potency, µM (titrated, usually from 28.7 µM), inactives show top-dose activity change, negative = inhibition, most hits filed as inhibitors; hit rate 6.9% among 320,000; AID 504834
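Infected RBCs, 2% Hct / 0.05% parasitemia final; luciferase-reporter P. falciparum; cpd 96 h, 37 C, 5% CO2; luciferase detection reagent; luminescence.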
AMA1-RON2 inh = disrupts binding of P. falciparum AMA1 to RON2. AlphaScreen AMA1-biotinylated RON2 peptide binding. Potency, µM (highest dose often 58.2 µM), for inactives: top-dose activity change, negative = inhibition, usual class: inhibitors. hit rate 0.2% among 360,000. AID 720542;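 also: 0% = vehicle wells and -100% = peptide control; nearly all actives have a fitted effect of over 45% in size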
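AMA1 (3D7) with his tag at 25 nM final met compounds first, then biotinylated RON2 peptide at 25 nM; detection used donor plus acceptor beads, 10 µg/mL apiece, read by AlphaScreen after 30 min at room temperature.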
* marks the source's active call; other numbers are inactive results; i = inactive; ? = inconclusive; . = not tested or not shown; [ ] = another dose, or the depositor's remark. Unless noted, calls follow the shape of the dose curve; as a rule, active = well fitted curve in the direction sought with a large enough effect; inconclusive = small, poorly fitted or top-dose-only effect, or another doubt; inactive = no such curve, though single readings can be large; an effect the other way counts as inactive or inconclusive. Unless noted, % is scaled to controls: 0 for no effect and ±100 for the full control effect; potency is read from the fitted curve at half-maximal effect.

SMILES	VACV Venus inh	VACV mCherry inh	Pf growth 48h	Pf growth 96h	AMA1-RON2 inh
COc1cccc(CN2CCC3(CCC(CNC(=O)c4ccco4)O3)CC2)c1OC (stereo not given)	4.7%	-7.1%	.	.	.
CCOC(=O)C1=C(C)NC(=S)NC1c1ccc(-c2ccc(Cl)cc2)o1 (stereo not given)	-18.7%	i	?	7.38µM*	14.9%
CCOc1ccc(NC(=O)CN(c2ccc([N+](=O)[O-])cc2)S(=O)(=O)c2ccccc2)cc1	?	?	-21.0%	18.1%	-17.8%
Cc1cc(N(C(=O)c2ccco2)C(C(=O)NC2CCCCC2)c2ccccc2)ccc1-n1cnnn1 (stereo not given)	-9.8%	-17.6%	9.28µM*	.	0.4%
CCn1c2ccccc2c2cc(NC(=O)COC(=O)c3ccc(O)cc3)ccc21	?	11.2µM*	-0.5%	24.0%	1.8%
Cc1cc(C(F)(F)F)c2c(N)c(C(=O)Nc3c(Cl)cccc3Cl)sc2n1	-14.3%	-4.2%	.	.	.
O=C(Nc1ccccc1N1CCCCC1)c1cc(S(=O)(=O)N2CCOCC2)ccc1Cl	-16.2%	i	?	?	-20.2%
CCN(CC)c1ccc(CN(C(=O)c2cc(=O)c3ccccc3o2)C2CCS(=O)(=O)C2)cc1 (stereo not given)	-6.7%	-7.6%	.	.	.
CCOc1ccc(-c2nc(S(=O)(=O)c3ccccc3)c(N3CCC(C(N)=O)CC3)o2)cc1	.	.	?	14.7µM*	-0.6%
O=c1cc(CN2CCN(c3ccccc3F)CC2)c2cc(O)c(-c3ccccc3)cc2o1	-2.4%	-17.4%	2.62µM*	2.33µM*	2.2%
CCNC(=S)NNC(=O)c1cc(-c2cc(C)ccc2C)nc2ccccc12	-11.8%	-6.4%	?	5.22µM*	78.3%
CCOC(=O)N1CCN(C(=O)CSc2nnc(-c3cccc(OC)c3)o2)CC1	?	?	9.28µM*	.	0.8%
CCOC(=O)c1[nH]c2c(c1Cc1ccccc1OC)C(=O)CC(c1ccccc1)C2 (stereo not given)	-14.1%	i	.	.	.
COc1ccc(C2=NC(C)(C)N(CC(=O)Nc3ccc(F)c(F)c3)C2=O)cc1	-9.1%	-10.3%	.	.	.
Oc1c(C(Nc2ccccn2)c2ccccn2)ccc2cccnc12 (stereo not given)	10µM*	?	2.94µM*	.	-93.0%
Cc1ccc(CNC(=O)Cn2ccn(-c3ccc(F)c(F)c3)c(=O)c2=O)cc1	-8.1%	-6.1%	.	.	.
CCCCCCCCOC(=O)c1c(CSC(=N)N)n(C)c2cc(Br)c(OC(C)=O)cc12	.	.	?	10.4µM*	35.5%
Cc1ccc(CNS(=O)(=O)c2ccc3c(c2)CCN3C(=O)C2CCC2)cc1	.	.	17.7%	13.1µM*	4.9%
COc1ccc(CN(CCC(c2ccc3c(c2)OCO3)c2ccccc2OC)C(C)=O)cc1 (stereo not given)	-21.0%	-21.1%	.	.	.
O=C1c2ccccc2NC(c2ccc(OCc3ccccc3)c(OCc3ccccc3)c2)N1Cc1ccco1 (stereo not given)	-10.8%	6.6%	.	.	.
O=C(CSc1nnc(CNC(=O)c2cccc(F)c2)n1-c1ccccc1)Nc1ccccc1F	-0.7%	-7.9%	.	.	.
Cn1c2ccccc2c(=O)c2c(=O)n(-c3ccccc3)c(C3CCCCC3)nc21	-13.3%	-11.8%	9.28µM*	9.28µM*	-6.9%
COc1ccc(-n2c(-c3ccco3)nc3c(cnn3-c3ccccc3Cl)c2=O)cc1	-4.3%	-19.7%	.	.	.
Cc1ccccc1C(=O)NC(=S)Nc1ccccc1C(=O)O	-13.9%	i	22.9%	10.4µM*	38.0%
O=C(Nc1ccc(F)cc1)N1CCOCC1	.	.	19.7%	?	-0.7%
SMILES	VACV Venus inh	VACV mCherry inh	Pf growth 48h	Pf growth 96h	AMA1-RON2 inh
COc1ccc(-c2nc3ccccc3o2)cc1NC(=O)COc1ccc(C(C)(C)C)cc1	-9.3%	-11.1%	.	.	.
Cc1ccccc1NC(=S)NC(C)CCc1ccccc1 (stereo not given)	-20.0%	-11.9%	?	13.1µM*	-7.4%
CC1(C)CC(CC(=O)Nc2ccc([N+](=O)[O-])cc2)C(=O)O1 (stereo not given)	-19.7%	-5.7%	42.6%	?	0.0%
Cc1ccccc1NS(=O)(=O)c1ccc(-c2ccc(=O)[nH]n2)o1	-5.8%	-16.9%	2.5%	13.1µM*	4.9%
COc1ccc(S(=O)(=O)NCCc2cn3ccsc3n2)cc1OC	-4.0%	-10.6%	.	.	.
Cc1ccc(Cn2c(SCCN3CCCCC3)nc3c2c(=O)[nH]c(=O)n3C)cc1	?	-25.0%	-14.0%	3.7µM*	-4.3%
CCN(Cc1ccncc1)Cc1cn[nH]c1-c1cc(OC)c(OC)c(OC)c1	-3.7%	i	?	9.28µM*	6.7%
C=CCCc1ccc(C#N)c(SCc2c(C(=O)OCC)c3cc(OC(C)=O)c(Br)cc3n2C)n1	-3.7%	i	5.22µM*	0.0%	10.0%
CCCS(=O)(=O)c1c(S(=O)(=O)CCC)c2cc(C(C)(C)C)ccn2c1C(=O)c1ccc(OC)c(OC)c1	-6.0%[7.34 µM]	-4.7%[7.34 µM]	.	.	.
CN(C)c1ncnc2ccc(-c3ccccc3C#N)cc12	-9.9%	-11.1%	.	.	.
COc1ccc(NC(=O)C2CCCN2S(=O)(=O)c2cccc3cccnc23)c(OC)c1 (stereo not given)	-5.9%	10.4%	-7.0%	10.4µM*	-8.4%
O=C(C[n+]1cccc2ccccc21)c1ccccc1	1.9%	-12.2%	?	13.1µM*	1.9%
CC(C)(C)OC(=O)NCCCC[C@H](NC(=O)c1nc[nH]c1C(=O)NC(c1ccccc1)c1ccccc1)C(=O)OC(C)(C)C	?	-16.9%	3.7µM*	2.08µM*	147.9%
O=C(C1=C[C@@H](c2ccc3c(c2)OCO3)C[C@@H](OCc2ccc(CO)cc2)O1)N1CCOCC1	2.4%	i	-12.7%	?	3.4%
CC(C)Cn1c(=O)c2sccc2n2c(CCCC(=O)NC3CCCCC3)nnc12	-9.6%	-7.3%	.	.	.
Cc1cccn2c(Nc3ccc4c(c3)OCCO4)c(-c3ccc(Br)o3)nc12	-8.9%	-15.0%	.	.	.
C=C(C)CSc1cc(C)nc2c(-c3ccccc3)c(C)nn12	.	.	6.57µM*	10.4µM*	82.7%
C=CCOC(=O)C1=C[C@@H](c2ccccc2)[C@H](CCCO)[C@@H](OCC)O1	?	-2.3%	3.3%	11.3%	0.0%
Oc1ccccc1N1CCN(c2ncnc3scc(-c4ccc(F)cc4)c23)CC1	-16.3%	?	13.1µM*	?	-13.3%
O=C(C1CCN(c2nc(-c3ccccc3)nc3c2CCC3)CC1)N1CCCC1	.	.	.	.	-13.4%
COc1ccc(OCC2c3cc(OC)c(OC)cc3CCN2C(=O)c2ccc(F)cc2)cc1 (stereo not given)	-3.4%	1.5%	.	.	.
CCN(CC)CCn1c2c(c(SCC(=O)Nc3ccc4c(c3)OCCO4)nc1=O)CCCC2	-14.8%	-26.5%	?	2.94µM*	13.6%
CCCCC(=O)NC(c1cccs1)c1cc(Cl)c2cccnc2c1O (stereo not given)	?	?	0.738µM*	0.0%	70.1%
N#Cc1c(/N=C/c2ccco2)oc(-c2ccccc2)c1-c1ccccc1	-20.2%	-9.3%	16.5µM*	26.9%	-12.3%
CC(C)Oc1ccc(S(=O)(=O)N2CCOCC2)cc1NC(=O)c1cc([N+](=O)[O-])ccc1N1CCOCC1	-18.0%	-27.1%	13.1µM*	11.7µM*	14.1%
CC1CCN(S(=O)(=O)c2cc(C(=O)N3CCN(c4cccc(Cl)c4)CC3)n(C)c2)CC1	-24.2%	-23.5%	.	.	.
